Measurements taken from ChEMBL document CHEMBL4513141, “CO-ADD screening of NIH (USA) - Clinical Collection” (2021).
Entries with a potency or affinity are not part of this list.

Experiments:
Staphylococcus aureus = conditions: Concentration 20 uM; ASSAY_TEST Inhibition of Bacterial Growth; detection method Absorption (OD600); MEDIA CAMHB; plate type 384well; NBS; CORNING #3640; time 18 hr
Escherichia coli = conditions: Concentration 20 uM; ASSAY_TEST Inhibition of Bacterial Growth; detection method Absorption (OD600); MEDIA CAMHB; plate type 384well; NBS; CORNING #3640; time 18 hr

Row | Structure (SMILES) | Inhibition (Staphylococcus aureus) [%] | Inhibition (Escherichia coli) [%]
1 | O=C1N=C([O-])NC1(c1ccccc1)c1ccccc1.[Na+] [PHENYTOIN SODIUM] | 10.31 | 2.45
2 | C[C@]12CCC(=O)C=C1CC[C@@H]1[C@@H]2[C@@H](O)C[C@@]2(C)[C@H]1CC[C@]2(O)C(=O)COC(=O)CCC(=O)O [HYDROCORTISONE HEMISUCCINATE ANHYDROUS] | -27.4 | 4.71
3 | Cl.O.O=C1N(c2ccccc2)c2ccccc2C1(Cc1ccncc1)Cc1ccncc1 | 4.07 | 3.98
4 | C=C[C@H]1CN2CC[C@H]1C[C@@H]2[C@@H](O)c1ccnc2ccc(OC)cc12 [QUINIDINE] | 10.07 | -1.55
5 | COc1cc([C@@H]2c3cc4c(cc3[C@@H](O[C@@H]3O[C@@H]5CO[C@@H](C)O[C@H]5[C@H](O)[C@H]3O)[C@H]3COC(=O)[C@H]23)OCO4)cc(OC)c1O [ETOPOSIDE] | 14.84 | -0.07
6 | CC12CCC(=O)C=C1CCC1C2CCC2(C)C1CCC2(O)C(=O)CO (stereo unspecified) | 8.54 | -7.68
7 | CCN1CCCC1CNC(=O)c1cc(S(=O)(=O)CC)c(N)cc1OC (stereo unspecified) [AMISULPRIDE] | 15.04 | -7.41
8 | Cc1ccccc1C(OCCN(C)C)c1ccccc1.Cl (stereo unspecified) [ORPHENADRINE HYDROCHLORIDE] | 13.17 | -1.64
9 | O=C(CCNNC(=O)c1ccncc1)NCc1ccccc1 [NIALAMIDE] | 16.28 | 8.37
10 | Cc1cccc(C)c1NC(=O)C(C)N (stereo unspecified) [TOCAINIDE] | 2.4 | 3.98
11 | CC(=O)O[C@@]12CO[C@@H]1C[C@H](O)[C@@]1(C)C(=O)[C@H](O)C3=C(C)[C@@H](OC(=O)[C@H](O)[C@@H](NC(=O)OC(C)(C)C)c4ccccc4)C[C@](O)([C@@H](OC(=O)c4ccccc4)[C@H]21)C3(C)C | 10.2 | 3.46
12 | CC(C)c1ccc2oc3nc(N)c(C(=O)O)cc3c(=O)c2c1 [AMLEXANOX] | 16.12 | 0.07
13 | CCS(=O)(=O)CCn1c([N+](=O)[O-])cnc1C [TINIDAZOLE] | 16.09 | -5.72
14 | COc1ccc2c(c1)c(CC(=O)O)c(C)n2C(=O)c1ccc(Cl)cc1.O | 8.16 | 7.22
15 | Cc1occc(=O)c1O [MALTOL] | 14.12 | 4.13
16 | O=C(O)c1cc2ccccc2c(Cc2c(O)c(C(=O)O)cc3ccccc23)c1O.OCCOCCN1CCN(C(c2ccccc2)c2ccc(Cl)cc2)CC1 [HYDROXYZINE PAMOATE] | 11.96 | 0.33
17 | CN1CCCCC1CCN1c2ccccc2Sc2ccc([S+](C)[O-])cc21.O=S(=O)(O)c1ccccc1 (stereo unspecified) [MESORIDAZINE BESYLATE] | -15.92 | 4.24
18 | Cc1sc(N)c(C(=O)c2cccc(C(F)(F)F)c2)c1C | 5.2 | -1.03
19 | CN1CCN(CCCN2c3ccccc3Sc3ccc(C(F)(F)F)cc32)CC1.Cl.Cl [TRIFLUOPERAZINE HYDROCHLORIDE] | 19.71 | 0.85
20 | CCN1CCC[C@H]1CNC(=O)c1cc(S(N)(=O)=O)ccc1OC [LEVOSULPIRIDE] | 7.78 | 3.44
21 | CC1(C)S[C@@H]2[C@H](/N=C/N3CCCCCC3)C(=O)N2[C@H]1C(=O)O [AMDINOCILLIN] | 10.96 | 1.83
22 | CC(=O)CCCCn1c(=O)c2c(ncn2C)n(C)c1=O [PENTOXIFYLLINE] | 15.42 | 2.27
23 | Nc1nc(Cl)nc2c1ncn2[C@H]1C[C@H](O)[C@@H](CO)O1 [CLADRIBINE] | 6.87 | 14.09
24 | COc1c2occc2cc2ccc(=O)oc12 [METHOXSALEN] | 13.34 | -6.11
25 | Nc1ccc2cn[nH]c2c1 | -30.24 | 5.89
26 | CCc1cc(C(N)=S)ccn1 [ETHIONAMIDE] | 13.26 | 2.06
27 | CN(C)c1nc(N(C)C)nc(N(C)C)n1 [ALTRETAMINE] | 15.78 | -2.16
28 | CC(=O)NCCCCCCNC(C)=O [HEXAMETHYLENEBISACETAMIDE] | -6.23 | 3.8
